In the supplement of paper PMC10849652:
Targets with a hit are over-represented here; the source holds about 7,900 in all. About 0.6% of all pairs of compound and target were hits.

Legend:
Assay in all cases: log2 fold change, soluble protein after heating vs DMSO (PISA); higher = thermal stabilisation; K562 cells, 10 uM, 30 min; active = over 0.2 and 3.5 SD of the protein, either way, in both replicates (recomputed)
[1] = compound: COC1=CC=C(C=C1)CN2C=CC3=C2C=C(C=C3)C(=O)NO
Method in brief: (§1)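 K562 cells (2×10^6 cells/mL) were treated with 10 μM compound for 30 min, and aliquots were heated for 3 min over 48°C-58°C. Pooled aliquots were extracted in PBS with 0.5% NP-40 at 4°C, and the supernatant after 21,000xg for 90 min was measured by TMTpro 16plex LC-MS/MS with channel sums equalised. Reported thermal stability, relative to control samples and from duplicates, is a log2 fold change.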

[2] = compound: CON(C)C(=O)N1N=C(c2cc(F)ccc2F)S[C@@]1(CCCN)c1ccccc1 [filanesib]
Method in brief: as §1

[3] = compound: COc1cc(C(=O)O)ccc1NC(=O)[C@@H]1N[C@@H](CC(C)(C)C)[C@](C#N)(c2ccc(Cl)cc2F)[C@H]1c1cccc(Cl)c1F [idasanutlin]
Method in brief: as §1

[4] = compound: COc1cc2nc(-c3cc(F)ccc3O)nc(N[C@@H]3CNC[C@H]3C(C)(C)O)c2cc1OC
Method in brief: as §1

[5] = compound: CS(=O)(=O)CCNCc1ccc(-c2ccc3ncnc(Nc4ccc(OCc5cccc(F)c5)c(Cl)c4)c3c2)o1 [lapatinib]
Method in brief: as §1

[6] = compound: CS(=O)(=O)N1CCN(Cc2cc3nc(-c4cccc5[nH]ncc45)nc(N4CCOCC4)c3s2)CC1 [pictilisib]
Method in brief: as §1

[7] = compound: CS(=O)(=O)c1ccc(-c2cnc(N)c(C(=O)Nc3ccccc3)n2)cc1
Method in brief: as §1

[8] = compound: C[C@@H](Oc1cc(-c2cnn(C3CCNCC3)c2)cnc1N)c1c(Cl)ccc(F)c1Cl [crizotinib]
Method in brief: as §1

[9] = compound: C[C@@H]1COCCN1C2=NC(=NC(=C2)C3(CC3)S(=O)(=O)C)C4=C5C=CNC5=CC=C4
Method in brief: as §1

[10] = compound: C[C@H](Nc1ncnc2nc[nH]c12)c1cc2cccc(Cl)c2c(=O)n1-c1ccccc1 [duvelisib]
Method in brief: as §1

[11] = compound: Cc1cc(Nc2cc(CN3CCOCC3)c3nc(C)c(Cc4ccc(Cl)cc4F)n3n2)n[nH]1 [gandotinib]
Method in brief: as §1

[12] = compound: Cc1cc(Nc2cc(N3CCN(C)CC3)nc(Sc3ccc(NC(=O)C4CC4)cc3)n2)n[nH]1 [tozasertib]
Method in brief: as §1

[13] = compound: Cc1cc(SCc2sc(-c3ccc(C(F)(F)F)cc3)nc2C)ccc1OCC(=O)O
Method in brief: as §1

[14] = compound: Cc1ccc(-n2nc(C(C)(C)C)cc2NC(=O)Nc2ccc(OCCN3CCOCC3)c3ccccc23)cc1 [doramapimod]
Method in brief: as §1

[15] = compound: Cc1ccc(C(=O)N(CCCN)[C@@H](c2nc3cc(Cl)ccc3c(=O)n2Cc2ccccc2)C(C)C)cc1 [ispinesib]
Method in brief: as §1

[16] = compound: CO[C@H]1C[C@@H]2CC[C@@H](C)[C@@](O)(O2)C(=O)C(=O)N2CCCC[C@H]2C(=O)O[C@H]([C@H](C)C[C@@H]2CC[C@H](n3cnnn3)[C@H](OC)C2)CC(=O)[C@H](C)/C=C(\C)[C@@H](O)[C@@H](OC)C(=O)[C@H](C)C[C@H](C)/C=C/C=C/C=C/1C [zotarolimus]
Method in brief: as §1

[17] = compound: COc1cc(Nc2ncc3c(n2)-c2ccc(Cl)cc2C(c2c(F)cccc2OC)=NC3)ccc1C(=O)O [alisertib]
Method in brief: as §1

[18] = compound: COc1cc2ncnc(Nc3ccc(F)c(Cl)c3)c2cc1OCCCN1CCOCC1 [gefitinib]
Method in brief: as §1

[19] = compound: COc1cccc2cc(-c3nc([C@H]4CC[C@H](C(=O)O)CC4)n4ncnc(N)c34)[nH]c12
Method in brief: as §1

[20] = compound: C[C@H](C1=CC=C(C=C1)C(=O)NC2=C3C=CNC3=NC=C2)N
Method in brief: as §1

Measured: log2 fold change

CAB39L (UniProt Q9H9S4)
Chain of UniProt Q9H9S4 (Q9H9S4 whole entry, looked up): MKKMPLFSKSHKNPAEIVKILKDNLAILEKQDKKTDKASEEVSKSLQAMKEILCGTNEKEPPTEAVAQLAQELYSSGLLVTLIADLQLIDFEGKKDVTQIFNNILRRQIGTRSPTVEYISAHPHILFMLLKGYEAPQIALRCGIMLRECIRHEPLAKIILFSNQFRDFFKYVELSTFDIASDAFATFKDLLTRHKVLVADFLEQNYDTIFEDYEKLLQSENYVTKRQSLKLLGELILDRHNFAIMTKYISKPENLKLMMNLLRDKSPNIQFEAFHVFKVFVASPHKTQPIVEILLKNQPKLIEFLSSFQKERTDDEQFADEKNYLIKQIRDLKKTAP
inactive: [1] -0.063 | [2] -0.07 | [3] -0.052 | [4] 0.07 | [5] 0.057 | [6] 0.029 | [7] 0.13 | [8] 0.036 | [9] -0.01 | [10] -0.014 | [12] 0.03 | [13] 0.053 | [14] 0.024 | [15] -0.031
active: [11] 0.448

CDK4 (UniProt P11802)
Chain of UniProt P11802 (P11802 whole entry, looked up): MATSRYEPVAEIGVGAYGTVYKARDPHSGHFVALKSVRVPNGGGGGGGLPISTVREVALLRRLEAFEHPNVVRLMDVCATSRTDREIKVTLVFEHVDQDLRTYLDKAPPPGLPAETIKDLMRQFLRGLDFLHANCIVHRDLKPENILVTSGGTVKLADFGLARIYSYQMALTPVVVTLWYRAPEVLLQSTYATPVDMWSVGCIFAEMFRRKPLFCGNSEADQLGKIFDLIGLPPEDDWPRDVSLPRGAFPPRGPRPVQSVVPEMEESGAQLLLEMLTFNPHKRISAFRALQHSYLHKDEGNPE
inactive: [1] -0.111 | [2] 0.09 | [16] -0.071 | [3] 0.061 | [17] 0.062 | [4] -0.049 | [18] 0.017 | [19] -0.057 | [5] -0.031 | [7] 0.108 | [8] -0.108 | [9] -0.152 | [20] 0.377 | [10] 0.104 | [13] 0.021 | [14] 0.079 | [15] 0.094

COG2 (UniProt Q14746)
Chain of UniProt Q14746 (Q14746 whole entry, looked up): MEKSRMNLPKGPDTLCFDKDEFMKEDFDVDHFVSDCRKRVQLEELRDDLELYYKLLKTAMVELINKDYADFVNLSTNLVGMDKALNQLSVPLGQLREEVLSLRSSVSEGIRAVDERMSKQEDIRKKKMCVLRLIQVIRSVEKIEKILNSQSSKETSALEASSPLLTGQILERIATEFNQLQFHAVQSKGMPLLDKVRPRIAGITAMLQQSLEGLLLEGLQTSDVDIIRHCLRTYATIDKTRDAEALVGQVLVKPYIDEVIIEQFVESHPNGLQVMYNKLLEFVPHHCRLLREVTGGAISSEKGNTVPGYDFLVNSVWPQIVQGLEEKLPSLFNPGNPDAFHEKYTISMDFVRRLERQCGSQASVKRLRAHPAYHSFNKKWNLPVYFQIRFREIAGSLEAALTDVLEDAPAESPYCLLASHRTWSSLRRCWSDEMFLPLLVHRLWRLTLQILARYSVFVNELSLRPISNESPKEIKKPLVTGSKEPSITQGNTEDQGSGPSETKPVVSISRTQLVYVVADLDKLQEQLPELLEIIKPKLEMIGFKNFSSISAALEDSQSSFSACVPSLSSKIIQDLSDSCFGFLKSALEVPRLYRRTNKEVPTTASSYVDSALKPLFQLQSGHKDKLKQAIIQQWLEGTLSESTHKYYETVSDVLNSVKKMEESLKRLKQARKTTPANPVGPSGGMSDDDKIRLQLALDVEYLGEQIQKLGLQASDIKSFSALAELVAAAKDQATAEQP
inactive: [1] -0.006 | [2] 0.25 | [16] -0.048 | [3] -0.053 | [17] 0.58 | [18] -0.187 | [7] -0.029 | [8] -0.17 | [9] 0.094 | [20] 0.483 | [10] -0.094 | [12] -0.153 | [13] 0.061 | [14] 0 | [15] -0.264
active: [19] 0.631

C22orf39 (UniProt Q6P5X5)
Chain of UniProt Q6P5X5 (Q6P5X5 whole entry, looked up): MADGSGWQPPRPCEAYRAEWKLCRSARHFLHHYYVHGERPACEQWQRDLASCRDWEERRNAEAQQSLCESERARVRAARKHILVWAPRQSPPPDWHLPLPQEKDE
inactive: [1] 0.02 | [2] -0.043 | [16] -0.014 | [3] 0.119 | [17] -0.025 | [4] -0.344 | [18] 0.058 | [19] -0.006 | [5] 0.077 | [7] 0.075 | [8] -0.303 | [9] 0.06 | [20] -0.057 | [10] 0 | [12] 0.096 | [13] -0.135 | [14] 0.072 | [15] -0.207

CRLS1 (UniProt Q9UJA2)
Chain of UniProt Q9UJA2 (Q9UJA2 whole entry, looked up): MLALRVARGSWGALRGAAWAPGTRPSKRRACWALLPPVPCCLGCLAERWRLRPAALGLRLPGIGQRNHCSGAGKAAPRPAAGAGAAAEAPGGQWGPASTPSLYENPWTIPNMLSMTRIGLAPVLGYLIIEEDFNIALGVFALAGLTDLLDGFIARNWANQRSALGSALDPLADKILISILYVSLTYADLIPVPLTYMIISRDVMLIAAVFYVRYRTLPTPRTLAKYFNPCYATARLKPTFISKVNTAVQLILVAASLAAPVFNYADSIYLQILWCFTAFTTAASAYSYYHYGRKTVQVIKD
inactive: [1] 0.044 | [2] -0.125 | [16] 0.005 | [17] -0.071 | [4] -0.229 | [18] 0.021 | [19] 0.075 | [5] 0.046 | [6] -0.029 | [7] -0.228 | [8] 0.02 | [20] -0.047 | [10] -0.025 | [11] -0.083 | [12] 0 | [13] 0.05 | [14] 0.023

CFAP36 isoform 2 (UniProt Q96G28)
Chain of UniProt Q96G28 (Q96G28 whole entry, looked up): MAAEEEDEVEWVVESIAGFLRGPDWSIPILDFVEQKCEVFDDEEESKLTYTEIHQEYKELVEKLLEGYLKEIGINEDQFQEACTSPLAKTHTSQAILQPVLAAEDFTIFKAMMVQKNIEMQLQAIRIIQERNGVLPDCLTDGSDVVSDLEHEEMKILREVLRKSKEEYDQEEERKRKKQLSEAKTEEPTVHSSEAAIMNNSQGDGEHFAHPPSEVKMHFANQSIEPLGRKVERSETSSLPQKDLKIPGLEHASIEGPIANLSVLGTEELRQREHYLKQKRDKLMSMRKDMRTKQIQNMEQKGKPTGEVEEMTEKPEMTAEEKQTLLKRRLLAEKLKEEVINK
active: [20] -0.394 | [12] 0.587
inactive: [1] 0.12 | [2] 0.055 | [16] 0.162 | [3] -0.02 | [17] -0.049 | [4] 0.001 | [19] 0.019 | [5] 0.082 | [6] 0.241 | [7] -0.013 | [8] -0.201 | [9] 0.078 | [10] 0.133 | [11] -0.048 | [13] -0.007 | [14] 0.096 | [15] -0.053

CAV2 (UniProt P51636)
Chain of UniProt P51636 (P51636 whole entry, looked up): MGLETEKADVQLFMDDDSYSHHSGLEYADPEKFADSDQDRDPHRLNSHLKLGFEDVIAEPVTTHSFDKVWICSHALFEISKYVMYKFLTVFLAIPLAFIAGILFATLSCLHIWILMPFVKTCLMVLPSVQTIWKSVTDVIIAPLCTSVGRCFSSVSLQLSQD
inactive: [1] -0.046 | [2] 0.131 | [3] 0 | [17] -0.083 | [4] -0.011 | [18] 0.137 | [19] 0.026 | [5] -0.018 | [6] 0.031 | [7] -0.067 | [8] -0.087 | [10] 0.075 | [11] 0.043 | [12] -0.115 | [13] 0.035 | [14] 0.13

CLN8 (UniProt Q9UBY8)
Chain of UniProt Q9UBY8 (Q9UBY8 whole entry, looked up): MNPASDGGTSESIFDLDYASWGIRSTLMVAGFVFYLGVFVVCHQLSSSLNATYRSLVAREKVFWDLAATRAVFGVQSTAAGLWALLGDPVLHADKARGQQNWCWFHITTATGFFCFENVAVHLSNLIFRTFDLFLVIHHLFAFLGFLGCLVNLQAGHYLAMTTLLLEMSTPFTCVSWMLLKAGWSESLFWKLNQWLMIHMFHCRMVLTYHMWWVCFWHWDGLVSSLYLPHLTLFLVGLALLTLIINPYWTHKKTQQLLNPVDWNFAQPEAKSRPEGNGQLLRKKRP
inactive: [2] 0.068 | [16] 0.13 | [3] -0.145 | [17] 0.04 | [4] -0.019 | [18] 0.075 | [19] -0.015 | [5] 0.012 | [7] -0.006 | [20] 0.161 | [10] 0.049 | [11] -0.1 | [12] -0.05 | [13] -0.09 | [15] -0.15

CSNK1A1 isoform 3 (UniProt P48729)
Chain of UniProt P48729 (P48729 whole entry, looked up): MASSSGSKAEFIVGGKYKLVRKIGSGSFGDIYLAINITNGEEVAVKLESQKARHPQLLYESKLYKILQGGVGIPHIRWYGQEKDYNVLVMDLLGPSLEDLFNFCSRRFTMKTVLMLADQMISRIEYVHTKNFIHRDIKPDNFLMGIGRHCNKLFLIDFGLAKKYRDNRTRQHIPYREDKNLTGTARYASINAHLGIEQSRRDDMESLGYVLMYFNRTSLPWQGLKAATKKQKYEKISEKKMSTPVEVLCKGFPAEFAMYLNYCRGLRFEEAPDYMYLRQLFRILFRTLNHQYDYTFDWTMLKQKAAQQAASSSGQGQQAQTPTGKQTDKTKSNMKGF
inactive: [4] -0.006 | [19] 0.091 | [5] 0.129

CPNE5 (UniProt Q9HCH3)
inactive: [16] -0.102 | [20] 0.148 | [12] 0.374

CFAP58 (UniProt Q5T655)
inactive: [17] -0.156 | [4] 0 | [19] 0.032 | [5] 0.001 | [6] 0.122 | [11] -0.011 | [15] -0.165

CLPTM1L (UniProt G5E9Z2)
inactive: [2] -0.235 | [16] -0.101 | [3] -0.446 | [17] -0.199 | [18] -0.142 | [19] 0.099 | [7] -0.317 | [9] 0.073 | [20] 0.067 | [11] -0.382 | [12] -0.049

CNN1 (UniProt P51911)
Chain of UniProt P51911 (P51911 whole entry, looked up): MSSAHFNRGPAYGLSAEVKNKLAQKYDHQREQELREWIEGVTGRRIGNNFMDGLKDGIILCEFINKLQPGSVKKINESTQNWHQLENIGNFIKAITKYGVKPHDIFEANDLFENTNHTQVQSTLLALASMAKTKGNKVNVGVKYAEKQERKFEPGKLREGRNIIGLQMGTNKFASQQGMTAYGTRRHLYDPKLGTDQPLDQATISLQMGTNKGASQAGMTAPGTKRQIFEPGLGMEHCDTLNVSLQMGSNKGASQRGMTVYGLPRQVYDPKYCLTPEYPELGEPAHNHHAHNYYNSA
active: [11] -0.673
inactive: [2] -0.051 | [16] 0.047 | [3] -0.048 | [17] -0.055 | [4] 0.182 | [18] -0.14 | [19] 0.059 | [5] -0.068 | [6] 0.172 | [7] -0.052 | [9] 0.045 | [20] -0.121 | [12] -0.151

CARD9 (UniProt Q9H257)
Chain of UniProt Q9H257 (Q9H257 whole entry, looked up): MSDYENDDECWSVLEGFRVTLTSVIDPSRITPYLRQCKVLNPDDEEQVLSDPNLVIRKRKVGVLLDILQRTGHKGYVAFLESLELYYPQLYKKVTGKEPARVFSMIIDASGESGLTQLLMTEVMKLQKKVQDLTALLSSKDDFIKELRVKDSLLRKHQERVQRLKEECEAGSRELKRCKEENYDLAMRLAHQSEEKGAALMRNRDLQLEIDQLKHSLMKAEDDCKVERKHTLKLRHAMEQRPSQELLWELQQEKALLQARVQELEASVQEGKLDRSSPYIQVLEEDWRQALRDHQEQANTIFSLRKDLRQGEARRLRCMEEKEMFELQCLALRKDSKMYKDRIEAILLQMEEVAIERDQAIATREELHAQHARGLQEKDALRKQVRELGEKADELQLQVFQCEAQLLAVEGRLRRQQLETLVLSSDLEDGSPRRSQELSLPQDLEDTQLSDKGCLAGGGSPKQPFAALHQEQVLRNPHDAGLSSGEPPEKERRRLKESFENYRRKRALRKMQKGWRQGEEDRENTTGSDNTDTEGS
inactive: [1] -0.062 | [3] 0.169 | [8] -0.023 | [14] 0.135 | [15] -0.398

CDK2AP2 (UniProt O75956)
Chain of UniProt O75956 (O75956 whole entry, looked up): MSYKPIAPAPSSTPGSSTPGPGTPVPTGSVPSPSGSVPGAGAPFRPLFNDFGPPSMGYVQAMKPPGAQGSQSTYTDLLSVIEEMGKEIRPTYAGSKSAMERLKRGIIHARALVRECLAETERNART
inactive: [1] 0.078 | [16] -0.022 | [3] -0.043 | [17] -0.019 | [18] -0.009 | [19] -0.11 | [8] 0.213 | [9] 0.173 | [20] -0.015 | [14] -0.014 | [15] -0.011

CCDC187, A0A1W2PQX5
inactive: [3] -0.051 | [18] -0.312 | [6] 0.191 | [9] -0.042 | [11] -0.352 | [15] 0.274

CREB3L2 (UniProt Q70SY1)
Chain of UniProt Q70SY1 (Q70SY1 whole entry, looked up): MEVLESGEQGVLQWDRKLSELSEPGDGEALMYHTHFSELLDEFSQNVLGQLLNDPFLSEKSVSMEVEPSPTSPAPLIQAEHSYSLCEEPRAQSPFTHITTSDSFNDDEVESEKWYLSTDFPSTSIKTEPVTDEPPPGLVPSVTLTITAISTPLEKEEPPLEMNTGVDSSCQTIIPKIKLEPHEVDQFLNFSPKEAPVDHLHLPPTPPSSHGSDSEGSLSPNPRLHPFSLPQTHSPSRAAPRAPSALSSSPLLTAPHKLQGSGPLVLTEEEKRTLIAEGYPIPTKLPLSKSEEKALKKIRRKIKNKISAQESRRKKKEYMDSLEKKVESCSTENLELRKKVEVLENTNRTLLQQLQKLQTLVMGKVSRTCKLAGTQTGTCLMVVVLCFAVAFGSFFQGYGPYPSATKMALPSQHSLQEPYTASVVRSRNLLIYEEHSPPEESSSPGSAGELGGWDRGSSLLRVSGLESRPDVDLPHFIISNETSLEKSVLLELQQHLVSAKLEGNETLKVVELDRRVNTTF
inactive: [1] 0.584 | [16] 0.042 | [3] 0.045 | [17] -0.022 | [18] -0.154 | [19] 0.176 | [8] 0.098 | [9] -0.076 | [20] -0.26 | [12] -0.132 | [14] 0.128 | [15] -0.342

CCND3 (UniProt P30281)
Chain of UniProt P30281 (P30281 whole entry, looked up): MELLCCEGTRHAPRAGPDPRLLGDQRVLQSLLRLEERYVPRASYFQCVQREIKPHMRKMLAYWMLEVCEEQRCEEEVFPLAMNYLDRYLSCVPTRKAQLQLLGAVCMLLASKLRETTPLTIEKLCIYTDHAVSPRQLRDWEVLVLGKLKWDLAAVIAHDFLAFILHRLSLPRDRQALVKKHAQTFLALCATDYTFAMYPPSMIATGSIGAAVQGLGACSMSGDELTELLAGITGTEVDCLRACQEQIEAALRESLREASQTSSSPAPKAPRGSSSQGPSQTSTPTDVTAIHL
inactive: [16] -0.035 | [3] -0.036 | [17] -0.043 | [4] -0.276 | [19] 0.012 | [5] 0.083 | [6] 0.03 | [9] -0.271 | [20] 0.096 | [10] 0.014 | [11] -0.027 | [12] -0.058 | [13] 0.058 | [15] -0.116

CLINT1 (UniProt Q14677)
inactive: [1] -0.371 | [16] 0.263 | [3] -0.012 | [17] -0.137 | [18] 0.077 | [19] -0.055 | [8] 0.166 | [20] 0.005 | [10] -0.08 | [12] 0.074 | [13] -0.155 | [14] 0.154
